# Active and inactive are the calls of the source. How the calls were made is not given here.
# Biological target: Proto-oncogene tyrosine-protein kinase Src (Homo sapiens) (UniProt P12931)
# Assay: SRC kinase inhibition relative to ABL, profiling panel, biochemical, recombinant kinase panel (AID 1224917)
# Settings: 33P substrate incorporation, hits give high values
# Sequence of Proto-oncogene tyrosine-protein kinase Src (Homo sapiens) (P12931 whole entry, looked up): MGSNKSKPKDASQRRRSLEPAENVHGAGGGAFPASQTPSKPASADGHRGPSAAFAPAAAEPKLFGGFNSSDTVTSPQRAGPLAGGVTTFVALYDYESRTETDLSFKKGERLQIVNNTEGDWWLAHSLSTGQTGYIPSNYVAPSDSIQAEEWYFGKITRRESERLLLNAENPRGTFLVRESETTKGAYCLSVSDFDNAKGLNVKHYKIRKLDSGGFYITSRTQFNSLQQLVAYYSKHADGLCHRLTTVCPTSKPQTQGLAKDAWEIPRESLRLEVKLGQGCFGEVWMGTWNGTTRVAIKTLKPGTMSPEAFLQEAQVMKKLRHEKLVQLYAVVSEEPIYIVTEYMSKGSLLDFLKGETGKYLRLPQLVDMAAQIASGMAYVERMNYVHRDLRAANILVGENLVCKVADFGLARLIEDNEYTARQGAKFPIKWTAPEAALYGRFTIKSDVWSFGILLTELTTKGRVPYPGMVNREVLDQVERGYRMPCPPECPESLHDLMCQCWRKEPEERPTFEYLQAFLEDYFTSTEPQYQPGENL
compound,measurement,value
COc1cc(-c2nn(CCN3CCC(N(C)C)CC3)c3ncnc(N)c23)ccc1NC(=O)OC(C)(C)C,selectivity fold (ABL/SRC IC50),> 950 (active)
